Reference: PubChem BioAssay AID1565 (Sanford-Burnham Center for Chemical Genomics, 2009)
Hit rate of the full screen: of about 290,000 compounds, about 3,200 (1.1%) were called active. Only a selection was taken, and actives are over-represented in it overall. A number with no mark means an inactive call. Rule as the data show it: active = inhibition above about 60%; inactive = the rest. Peptide text beside a SMILES is read from it.

Target: Phosphoethanolamine/phosphocholine phosphatase (Homo sapiens) (UniProt Q8TCT1)
Sequence (Q8TCT1 whole entry, looked up): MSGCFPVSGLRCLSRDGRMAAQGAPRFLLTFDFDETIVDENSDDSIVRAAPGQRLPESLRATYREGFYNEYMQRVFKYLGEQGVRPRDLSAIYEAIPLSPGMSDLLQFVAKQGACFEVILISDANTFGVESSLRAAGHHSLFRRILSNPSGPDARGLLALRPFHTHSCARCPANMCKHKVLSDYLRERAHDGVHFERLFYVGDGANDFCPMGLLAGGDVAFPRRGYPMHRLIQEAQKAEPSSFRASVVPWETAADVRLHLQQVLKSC
Test: PubChem AID 1565
Settings: recombinant PHOSPHO1, absorbance phosphatase assay; at 13.3 µM; hits give high values

In order of falling inhibition:
1. CCCNC(=O)C(=O)Nc1cc2c3c(c1)CCC(=O)N3CCC2  54.7%
2. CC(C)Oc1ccc(C(CC(=O)N2CCOCC2)C(C)C)cc1 (stereo not given)  52.2%
3. O=C(COC(=O)/C=C/c1cccs1)NC1CCCCC1  51%
4. CC1(C)Oc2ccc3ccc(=O)oc3c2/C(=N/O)C1=O  50.4%
5. c1ccc(Cc2nn3c(Cn4cnc5ccccc54)nnc3s2)cc1  45.1%
6. COC(=O)c1ccc(S(=O)(=O)N2CCc3ccccc3C2)cc1  44.4%
7. CC(=O)OC(COc1ccc(F)cc1)Cn1cnc2ccccc21 (stereo not given)  43.9%
8. Cc1[nH]c(C)c(S(=O)(=O)N2CCN(c3cccc(C(F)(F)F)c3)CC2)c1C(=O)N1CCCCC1  42.6%
9. CC(=O)N1c2ccc(S(=O)(=O)N3CCCC(C(=O)NCc4ccc(Cl)cc4)C3)cc2CC1C (stereo not given)  42.6%
10. O=C(N/N=C/c1cccc(OCc2ccccc2)c1)c1ccc(Br)o1  41.4%
11. Cc1cc2nnc(SCC(=O)N3CCN(c4ccccc4)CC3)n2c(N)n1  40.7%
12. Cc1ccc2nc(N3C(=O)C(O)=C(C(=O)c4ccco4)C3c3cccc(O)c3)sc2c1 (stereo not given)  40.5%
13. CC(=O)N1CCC(C(=O)OCc2ccc(Cl)cc2)(c2ccccc2)CC1  40%
14. COc1ccc(CNC(=O)COc2cccnc2[N+](=O)[O-])cc1  39.9%
15. Cc1ccc(NC(=O)C2CC2c2ccccc2)cc1 (stereo not given)  39.5%
16. O=C(CCN1C(=O)[C@@H]2Cc3ccccc3CN2C1=O)NCCc1ccccc1  38.2%
17. COc1ccccc1-c1cnn2c(N3CCOCC3)cc(C)nc12  38.1%
18. CCCCNC(=O)CN1C(=O)NC(Cc2ccccc2)(Cc2ccccc2)C1=O  35%
19. Cn1c(SCC(=O)N2CCCC2)nnc1-c1ccc2c(c1)OCO2  35%
20. COC(=O)[C@@H](Cc1ccccc1)NC(=O)NCCc1ccccc1  34%
21. CC(C)(C)c1ccc(/C=C/C(=O)NCCCn2ccnc2)cc1  33.7%
22. CSCc1nnc(NC(=O)c2ccc(S(=O)(=O)N3CCCCC3C)cc2)o1 (stereo not given)  32.3%
23. Cc1sc2ncn(CC(=O)NCCCC(=O)NCc3ccc(F)cc3)c(=O)c2c1C  31.9%
24. CCn1c(SCC(=O)c2ccc(Cl)s2)nnc1-c1cccs1  31.9%
25. CCCSc1nc2sc3c(c2c(=O)n1-c1ccc(OC)cc1)CCN(C)C3  31.6%
26. O=C(CSCc1cccs1)N1CCCC1  31%
27. CCOC(=O)c1cc(C(=O)Nc2ccc(S(=O)(=O)Nc3ccc(OC)cc3)cc2)nn1C  28.7%
28. O=C(CNC(=O)c1ccccc1)NCC(=O)OCC(=O)c1ccccc1 (HELM PEPTIDE1{[O=C(c1ccccc1)[*:2]].G.G.[O=C(CO[*:1])c1ccccc1]}$$$$V2.0)  27.8%
29. Cc1cc(=O)n2nc(N3CCCC(C(=O)NCc4ccc(Cl)cc4)C3)sc2n1 (stereo not given)  27.6%
30. COC(=O)Cc1cnc(NC(=O)CSc2nc(C(C)C)cc(=O)[nH]2)s1  26.5%
31. CCCCCn1c(=O)[nH]c2cc(C(=O)NCCCN3CCCCC3C)ccc2c1=O (stereo not given)  26.1%
32. CCc1ccc(-c2cc3c(=O)n(CC(=O)NCCCN4CCN(Cc5ccccc5)CC4)nc(C)n3n2)cc1  26.1%
33. COC(=O)[C@@H]1CC(O)CN1C(=O)C12CC3CC(CC(C3)C1)C2 (stereo not given in full)  24.2%
34. NC(=O)C(Cc1ccccc1)NC(=O)C12CC3CC(CC(C3)C1)C2 (stereo not given)  24.1%
35. CC1(C)Cc2ccccc2/C(=C/C(=O)c2ccccc2)N1  24.1%
36. CCCOc1cccc(C(=O)Nc2ccccc2C(=O)N2CCN(C)CC2)c1  24%
37. CC(C)CCNC(=O)c1ccc2c(Cl)c3c(nc2c1)CCC3  23.9%
38. Oc1ccc(Br)cc1/C=N/Nc1ccccn1  22.9%
39. Cc1ccc(NC(=O)C2CCCN2C(=O)OCc2ccccc2)cc1C (stereo not given)  22.6%
40. CCc1cccc(C)c1NC(=O)CSc1nnc(-c2ccco2)n1N  22.6%
41. COCc1cc(=O)oc2cc(NS(=O)(=O)c3ccc(C)cc3)ccc12  22.5%
42. O=C(OCCN1C(=O)c2ccccc2C1=O)Oc1ccccc1  22.3%
43. O=Cc1c(NCCc2cccc(F)c2)c2ccccc2[nH]c1=O  19.2%
44. CN(CC(=O)Nc1ccccc1C(F)(F)F)C(=O)Cc1ccccc1F  18.7%
45. CCOc1ccc(OCc2ccc(C(=O)N(C)c3ccccc3)o2)cc1  18.7%
46. N#C/C=C/N1CCN(Cc2ccc3c(c2)OCO3)CC1  15.6%
47. O=C(C1CC1)N1N=C(c2ccc(Br)cc2)CC1(O)C(F)(F)F (stereo not given)  15.6%
48. O=C(CSc1nc(C2CC2)nc2ccccc12)Nc1cccc(O)c1  15.1%
49. O=C(CSc1nnc(-c2cccs2)n1-c1ccccc1)NCc1ccco1  14.6%
50. CC(C)(C)SCCSC1=CC(=O)CC(c2ccccc2)C1 (stereo not given)  14.1%
51. COc1ccc(C2NC(=O)N(C)C(C)=C2[N+](=O)[O-])cc1 (stereo not given)  14.1%
52. NC(=O)c1c(NC(=O)CSc2nc(N)cc(=O)[nH]2)sc2c1CCCC2  12.9%
53. O=C(Nc1cccc(Cl)c1Cl)c1ccccc1NC(=O)C1CC=CCC1C(=O)O (stereo not given)  12.3%
54. Cc1nc(SCC(=O)N2CCc3ccccc3C2)c2c(C)c(C)sc2n1  9.7%
55. O=C(CNC(=O)c1ccc(-c2ccccc2)cc1)OCc1ccc(Cl)cc1  9.5%
56. C/C=C(/C)C(=O)OC1Cc2c(ccc3ccc(=O)oc23)OC1(C)C (stereo not given)  8.5%
57. CC(NC(=O)c1ccccc1C(=O)O)c1ccc(-n2ccnc2)cc1 (stereo not given)  8.3%
58. Cc1ccc2[nH]c(=O)c(CC(=O)O)c(-c3ccccc3)c2c1  7.8%
59. CCCCNC(=O)CSc1nnc(-c2ccco2)n1C  4.7%
60. COc1ccc(O)c(/C=N/N=C/c2cccc([N+](=O)[O-])c2)c1  4.2%
61. Cc1cc2ccccc2n2c(SCC(=O)N3CCN(C(=O)c4ccco4)CC3)nnc12  3.7%
62. CCC(C(=O)OC)n1cnc2c(oc3ccccc32)c1=O (stereo not given)  1%
63. COc1ccccc1NC(=O)C1CCCN1S(=O)(=O)c1ccc(Cl)cc1 (stereo not given)  0%
64. CCOc1ccc(NC(=O)CCC(=O)NNC(=O)NC2CCCCC2)cc1  -0.6%
65. COc1ccc(C(=O)C2CCCN(C(=O)c3ccc(OC)o3)C2)c(C)c1 (stereo not given)  -0.6%
66. Cc1cc(C)c(OCC(=O)N/N=C/c2ccco2)c(C)c1  -1.4%
67. O=C(c1ccccc1)N1CCC(CC2CC(c3ccc(Cl)cc3)=NO2)(C(=O)NCC2CCCCC2)CC1 (stereo not given)  -1.7%
68. CCS(=O)(=O)NCCc1ccc(OC)c(OC)c1  -2.4%
69. Cc1ccc(NC(=O)CCC(=O)N/N=C/c2ccco2)c(C)c1  -4.9%
70. Cc1c(S(=O)(=O)NC(C)c2ccccc2)c(=O)n(C)c(=O)n1C (stereo not given)  -5.4%
71. COc1ccc(CCNS(=O)(=O)c2ccc(F)cc2)cc1OC  -6.8%
72. O=C(CSc1nnc(Cc2ccccc2)n1-c1ccccc1)N1CCOCC1  -9.6%
73. CCOC(=O)Cc1csc(SCc2cc(=O)oc3cc(O)ccc23)n1  -13.2%
74. CC1=C/C(=N\OS(=O)(=O)c2ccccc2)C=CC1=O  -13.3%
75. CCCNC(=O)NC(=O)COC(=O)CC(NC(N)=O)c1ccc(Cl)cc1 (stereo not given)  -17.2%
76. CCOC(=O)CSc1nnc(-c2ccco2)n1C  -19.7%
77. Cc1cc(-c2n[nH]c(=S)n2/N=C/c2ccco2)n[nH]1  -60%
78. Cc1ccccc1-c1n[nH]c(=S)n1/N=C/c1ccc(-c2ccccc2Br)o1  -60.1%
79. O=S(=O)(NC(=S)Nc1ccccc1)c1ccc(F)cc1  -122%

Fc1ccc(OCc2nn3c(Cn4nnc5ccccc54)nnc3s2)cc1 was tested, and the inhibition was 82.3% (active).
For Cc1n[nH]c(=S)n1/N=C/c1ccc(Br)o1, the inhibition was 99.1% (active).
For Cc1ccc(OCC(=O)N/N=C\c2ccco2)c(C)c1, the inhibition was 61.1% (active).
CCOC(=O)c1cc(S(=O)(=O)NCCc2ccc(OC)c(OC)c2)cn1C was tested, and the inhibition was 69.7% (active).
For O=C(NNC(=S)Nc1ccc(F)cc1)[C@H]1C[C@@H]1c1ccccc1, the inhibition was 76.8% (active).
For O=C(C1CC1)N1N=C2CCCCC2C1(O)C(F)(F)F (stereo not given), the inhibition was 60.9% (active).
With CC1(C)Oc2ccc3ccc(=O)oc3c2/C(=C/NCCO)C1=O the inhibition was 87% (active).
For O=C(CSc1nnc(-c2cccs2)n1Cc1ccccc1)N1CCc2ccccc2C1, the inhibition was 78.3% (active).
In the case of O=C(CSc1nnc(-c2cccs2)n1-c1ccccc1)N1CCN(C(=O)c2ccco2)CC1, the inhibition is reported as 89.7% (active).
Cn1c(SCC(=O)N2CCCC2)nnc1-c1cccs1 was tested, and the inhibition was 67.9% (active).
Cn1c(SCC(=O)c2cccs2)nnc1-c1ccco1 was tested, and the inhibition was 64.6% (active).
In the case of Cc1nnc(SCC(=O)N2CCN(c3ccccc3)CC2)n1-c1ccccc1, the inhibition is reported as 68.4% (active).
For Cc1ccc2c(CSc3nncs3)cc(=O)oc2c1, the inhibition was 76.1% (active).
For COCCNC(=O)NC(=O)COC(=O)C1(c2ccc(Cl)cc2)CC1, the inhibition was 62.9% (active).
For NC(=O)c1c(NC(=O)CSc2nnc(-c3ccco3)n2N)sc2c1CCCC2, the inhibition was 103% (active).
O=C(CNC(=O)c1ccccc1)NCC(=O)OCc1ccc(Cl)cc1 was tested, and the inhibition was 62.3% (active).
